Holding throughout (experiment): DAPPL (digital affinity profiling via proximity ligation, sequencing); 10 mM Tris-HCl pH 7.5, 50 mM NaCl, 1 mM DTT, 4% glycerol, room temperature, 30 min; GST-TFs on glutathione beads, 16-mer random dsDNA library, 0.1% formaldehyde crosslink after washing; high values mean tight binding
The target of one assay is T1, FEV (Homo sapiens, UniProt Q99581 1-238).
T1 sequence: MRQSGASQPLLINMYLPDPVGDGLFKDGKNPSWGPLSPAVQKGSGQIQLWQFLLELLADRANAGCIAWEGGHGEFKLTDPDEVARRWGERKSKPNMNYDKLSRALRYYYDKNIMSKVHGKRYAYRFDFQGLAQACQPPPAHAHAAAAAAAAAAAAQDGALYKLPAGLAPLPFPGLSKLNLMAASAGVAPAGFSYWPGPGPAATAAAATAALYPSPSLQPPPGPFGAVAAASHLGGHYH
The note with it: protein: recombinant; tags: N-terminal GST; dsDNA, one strand shown. The essentials:
(§1)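 Human transcription factors were made in yeast as GST fusions, captured on glutathione beads and barcoded with DNA. With a tag-only sample included, the pool was incubated with 200 nmole of a random double-stranded 16-mer DNA library in Tris/NaCl/DTT/glycerol buffer at room temperature for 30 min, then crosslinked with 0.1% formaldehyde after washing, ligated by proximity, amplified and sequenced. For binding signal, each hexamer's read frequency for a factor is divided by its frequency for the tag-only sample.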

Another assay addresses ETV5 (Homo sapiens, UniProt P41161 1-510). The note with it: protein: recombinant; tags: N-terminal GST; dsDNA, one strand shown. In short, it runs like this:
as §1

The target of the next assay is HSF1 (Homo sapiens, UniProt Q00613 1-529). The note with it: protein: recombinant; tags: N-terminal GST; chain copies: 3; dsDNA, one strand shown. In short, it runs like this: as §1
HSF1, sequence (Q00613 whole entry): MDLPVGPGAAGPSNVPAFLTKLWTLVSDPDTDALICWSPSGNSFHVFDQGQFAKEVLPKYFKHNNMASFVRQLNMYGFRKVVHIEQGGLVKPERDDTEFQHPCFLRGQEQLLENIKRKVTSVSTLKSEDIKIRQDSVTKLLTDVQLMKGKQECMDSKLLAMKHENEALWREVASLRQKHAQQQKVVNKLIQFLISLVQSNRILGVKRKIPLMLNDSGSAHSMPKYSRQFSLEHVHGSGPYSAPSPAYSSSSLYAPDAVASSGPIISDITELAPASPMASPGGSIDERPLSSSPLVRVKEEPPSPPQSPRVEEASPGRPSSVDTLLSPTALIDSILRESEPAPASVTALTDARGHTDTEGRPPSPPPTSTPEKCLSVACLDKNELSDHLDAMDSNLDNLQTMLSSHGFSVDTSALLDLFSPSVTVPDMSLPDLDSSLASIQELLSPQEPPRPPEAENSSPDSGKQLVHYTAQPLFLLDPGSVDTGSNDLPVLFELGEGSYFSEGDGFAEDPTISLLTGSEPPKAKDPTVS
Another assay deals with T2, SPIC (Homo sapiens, UniProt Q8N5J4 1-248).
T2 sequence: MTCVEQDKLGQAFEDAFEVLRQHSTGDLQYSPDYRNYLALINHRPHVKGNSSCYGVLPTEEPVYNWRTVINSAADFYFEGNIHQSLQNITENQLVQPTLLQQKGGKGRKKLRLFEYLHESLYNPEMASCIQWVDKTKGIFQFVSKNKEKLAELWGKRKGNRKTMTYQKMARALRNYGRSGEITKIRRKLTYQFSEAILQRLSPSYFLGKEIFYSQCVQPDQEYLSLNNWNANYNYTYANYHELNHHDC
To be noted: protein: recombinant; tags: N-terminal GST; dsDNA, one strand shown. In short, it runs like this:
as §1

The next assay deals with ELF4 (Homo sapiens, UniProt Q99607 1-663). To be noted: protein: recombinant; tags: N-terminal GST; dsDNA, one strand shown. In short, it runs like this: as §1
ELF4, sequence (Q99607 whole entry): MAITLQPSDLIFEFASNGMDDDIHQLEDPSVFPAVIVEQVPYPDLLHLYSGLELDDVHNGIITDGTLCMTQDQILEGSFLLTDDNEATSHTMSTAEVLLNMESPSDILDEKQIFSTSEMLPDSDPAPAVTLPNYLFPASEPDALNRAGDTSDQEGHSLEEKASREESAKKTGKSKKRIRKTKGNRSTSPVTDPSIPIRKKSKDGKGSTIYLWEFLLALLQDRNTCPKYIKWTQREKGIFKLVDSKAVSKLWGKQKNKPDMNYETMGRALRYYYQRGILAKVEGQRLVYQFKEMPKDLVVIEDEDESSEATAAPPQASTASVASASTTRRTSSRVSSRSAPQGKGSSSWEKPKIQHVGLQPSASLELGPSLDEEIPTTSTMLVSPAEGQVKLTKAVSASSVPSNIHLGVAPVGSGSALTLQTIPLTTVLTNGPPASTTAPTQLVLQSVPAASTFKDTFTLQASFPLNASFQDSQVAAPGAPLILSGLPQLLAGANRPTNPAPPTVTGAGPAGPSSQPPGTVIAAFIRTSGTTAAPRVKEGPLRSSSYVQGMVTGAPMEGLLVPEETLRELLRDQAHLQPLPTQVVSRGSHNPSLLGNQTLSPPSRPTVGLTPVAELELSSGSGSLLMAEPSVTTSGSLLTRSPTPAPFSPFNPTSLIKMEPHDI
The target in a further assay is T3, ELK4 (Homo sapiens, UniProt P28324-2 1-405).
T3 sequence: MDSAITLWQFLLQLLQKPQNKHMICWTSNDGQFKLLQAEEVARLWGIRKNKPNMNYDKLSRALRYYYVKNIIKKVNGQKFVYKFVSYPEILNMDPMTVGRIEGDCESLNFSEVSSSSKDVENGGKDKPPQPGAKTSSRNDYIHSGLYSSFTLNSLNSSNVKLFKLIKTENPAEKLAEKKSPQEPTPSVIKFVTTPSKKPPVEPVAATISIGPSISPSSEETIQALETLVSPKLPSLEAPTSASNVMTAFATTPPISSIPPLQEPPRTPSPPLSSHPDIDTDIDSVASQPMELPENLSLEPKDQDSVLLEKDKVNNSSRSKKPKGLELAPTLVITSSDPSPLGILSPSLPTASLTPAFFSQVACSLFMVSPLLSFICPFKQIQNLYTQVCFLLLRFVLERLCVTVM
The note with it: protein: recombinant; tags: N-terminal GST; dsDNA, one strand shown. The essentials: as §1

The target of a further assay is T4, ETV2 (Homo sapiens, UniProt O00321 1-342).
T4 sequence: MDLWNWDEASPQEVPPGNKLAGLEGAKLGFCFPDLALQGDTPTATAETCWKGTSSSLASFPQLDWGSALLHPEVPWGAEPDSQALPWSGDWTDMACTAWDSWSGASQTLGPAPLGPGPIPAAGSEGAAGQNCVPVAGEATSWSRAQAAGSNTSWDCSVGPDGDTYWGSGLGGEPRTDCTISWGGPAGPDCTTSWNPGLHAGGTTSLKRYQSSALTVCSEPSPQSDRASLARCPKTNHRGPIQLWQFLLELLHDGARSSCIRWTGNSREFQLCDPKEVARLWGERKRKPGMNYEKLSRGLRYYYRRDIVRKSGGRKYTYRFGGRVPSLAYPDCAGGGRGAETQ
To be noted: protein: recombinant; tags: N-terminal GST; dsDNA, one strand shown. The essentials: as §1

In the next assay the target is T5, ELF3 (Homo sapiens, UniProt P78545 1-371).
T5 sequence: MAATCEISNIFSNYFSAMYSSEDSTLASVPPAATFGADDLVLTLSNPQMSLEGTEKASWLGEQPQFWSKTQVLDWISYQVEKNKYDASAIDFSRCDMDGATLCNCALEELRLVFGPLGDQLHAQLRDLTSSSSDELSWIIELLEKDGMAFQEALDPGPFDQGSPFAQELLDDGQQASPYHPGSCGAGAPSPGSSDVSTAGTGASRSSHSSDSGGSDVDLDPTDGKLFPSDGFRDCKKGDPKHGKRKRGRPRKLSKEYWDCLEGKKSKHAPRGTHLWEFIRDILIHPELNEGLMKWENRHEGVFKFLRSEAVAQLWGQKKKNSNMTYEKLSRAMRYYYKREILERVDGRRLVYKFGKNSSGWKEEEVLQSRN
The note with it: protein: recombinant; tags: N-terminal GST; dsDNA, one strand shown. In short, it runs like this: as §1

A further assay deals with CRX (Homo sapiens, UniProt O43186 1-299). To be noted: protein: recombinant; tags: N-terminal GST; dsDNA, one strand shown. The essentials:
as §1

The next assay concerns the target ETV1 (Homo sapiens, UniProt P50549 1-477). The note with it: protein: recombinant; tags: N-terminal GST; dsDNA, one strand shown. The essentials:
as §1

The target of another assay is T6, ERF (Homo sapiens, UniProt P50548 1-548).
T6 sequence: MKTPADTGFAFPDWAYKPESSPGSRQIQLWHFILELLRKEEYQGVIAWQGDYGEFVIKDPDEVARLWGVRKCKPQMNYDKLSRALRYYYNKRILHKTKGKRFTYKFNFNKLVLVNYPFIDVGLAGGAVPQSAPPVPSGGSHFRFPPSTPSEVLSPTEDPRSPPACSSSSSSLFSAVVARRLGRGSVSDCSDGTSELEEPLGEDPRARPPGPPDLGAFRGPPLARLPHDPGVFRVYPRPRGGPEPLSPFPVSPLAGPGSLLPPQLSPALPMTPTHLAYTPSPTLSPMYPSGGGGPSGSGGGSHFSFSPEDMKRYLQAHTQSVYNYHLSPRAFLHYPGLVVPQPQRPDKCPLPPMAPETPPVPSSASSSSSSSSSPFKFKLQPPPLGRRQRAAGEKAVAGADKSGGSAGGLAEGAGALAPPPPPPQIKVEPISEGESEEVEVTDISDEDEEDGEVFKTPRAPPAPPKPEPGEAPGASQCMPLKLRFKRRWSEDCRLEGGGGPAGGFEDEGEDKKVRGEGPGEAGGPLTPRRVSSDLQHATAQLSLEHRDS
To be noted: protein: recombinant; tags: N-terminal GST; dsDNA, one strand shown. In short, it runs like this: as §1

Another assay concerns the target T7, ETV3L (Homo sapiens, UniProt Q6ZN32 1-361).
T7 sequence: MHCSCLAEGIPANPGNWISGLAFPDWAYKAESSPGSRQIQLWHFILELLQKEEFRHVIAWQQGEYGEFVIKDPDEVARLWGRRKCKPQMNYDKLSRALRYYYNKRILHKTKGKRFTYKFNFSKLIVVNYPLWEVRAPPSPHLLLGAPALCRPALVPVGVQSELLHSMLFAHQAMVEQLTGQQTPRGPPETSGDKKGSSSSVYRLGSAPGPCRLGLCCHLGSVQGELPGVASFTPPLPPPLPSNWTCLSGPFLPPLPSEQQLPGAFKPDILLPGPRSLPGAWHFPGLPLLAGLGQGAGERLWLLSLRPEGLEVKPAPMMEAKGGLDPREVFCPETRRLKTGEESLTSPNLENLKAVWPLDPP
To be noted: protein: recombinant; tags: N-terminal GST; dsDNA, one strand shown. In short, it runs like this: as §1

Another assay deals with T8, ETS2 (Homo sapiens, UniProt P15036 1-469).
T8 sequence: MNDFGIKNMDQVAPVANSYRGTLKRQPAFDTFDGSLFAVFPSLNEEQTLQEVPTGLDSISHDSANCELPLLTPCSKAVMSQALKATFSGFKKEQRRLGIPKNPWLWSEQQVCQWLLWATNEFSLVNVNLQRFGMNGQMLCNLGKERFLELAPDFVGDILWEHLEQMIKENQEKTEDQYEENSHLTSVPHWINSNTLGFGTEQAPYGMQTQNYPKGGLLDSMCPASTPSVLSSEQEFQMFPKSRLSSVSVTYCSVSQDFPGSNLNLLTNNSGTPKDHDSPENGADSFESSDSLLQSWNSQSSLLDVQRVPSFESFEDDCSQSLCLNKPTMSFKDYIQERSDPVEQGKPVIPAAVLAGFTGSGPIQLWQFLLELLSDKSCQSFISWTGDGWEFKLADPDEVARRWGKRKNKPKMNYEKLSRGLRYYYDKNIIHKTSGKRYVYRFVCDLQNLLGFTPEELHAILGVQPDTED
The note with it: protein: recombinant; tags: N-terminal GST; dsDNA, one strand shown. In short, it runs like this:
as §1

In another assay the target is T9, SPDEF (Homo sapiens, UniProt O95238 1-335).
T9 sequence: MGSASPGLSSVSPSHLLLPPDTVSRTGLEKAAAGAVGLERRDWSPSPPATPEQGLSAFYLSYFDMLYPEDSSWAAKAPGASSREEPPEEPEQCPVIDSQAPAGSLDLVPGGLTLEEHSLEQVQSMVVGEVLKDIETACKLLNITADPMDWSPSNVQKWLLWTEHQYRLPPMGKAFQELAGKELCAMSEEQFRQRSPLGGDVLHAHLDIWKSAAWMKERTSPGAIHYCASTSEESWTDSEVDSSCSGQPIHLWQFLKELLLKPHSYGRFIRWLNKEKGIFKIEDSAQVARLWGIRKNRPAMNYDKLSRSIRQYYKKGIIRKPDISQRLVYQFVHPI
The note with it: protein: recombinant; tags: N-terminal GST; dsDNA, one strand shown. In short, it runs like this: as §1

A further assay has as its target T10, ETV7 (Homo sapiens, UniProt Q9Y603 1-341).
T10 sequence: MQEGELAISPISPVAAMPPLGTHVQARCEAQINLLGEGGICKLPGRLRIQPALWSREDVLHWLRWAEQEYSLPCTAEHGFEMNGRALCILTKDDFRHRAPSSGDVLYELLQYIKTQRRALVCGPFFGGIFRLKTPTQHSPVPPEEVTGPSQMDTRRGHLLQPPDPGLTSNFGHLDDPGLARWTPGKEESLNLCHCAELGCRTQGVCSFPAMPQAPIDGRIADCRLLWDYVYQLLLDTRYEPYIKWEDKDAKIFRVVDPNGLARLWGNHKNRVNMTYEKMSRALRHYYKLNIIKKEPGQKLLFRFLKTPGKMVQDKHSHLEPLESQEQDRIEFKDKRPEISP
The note with it: protein: recombinant; tags: N-terminal GST; dsDNA, one strand shown. In short, it runs like this:
as §1

Another assay deals with T11, ELF5 (Homo sapiens, UniProt Q9UKW6-2 1-255).
T11 sequence: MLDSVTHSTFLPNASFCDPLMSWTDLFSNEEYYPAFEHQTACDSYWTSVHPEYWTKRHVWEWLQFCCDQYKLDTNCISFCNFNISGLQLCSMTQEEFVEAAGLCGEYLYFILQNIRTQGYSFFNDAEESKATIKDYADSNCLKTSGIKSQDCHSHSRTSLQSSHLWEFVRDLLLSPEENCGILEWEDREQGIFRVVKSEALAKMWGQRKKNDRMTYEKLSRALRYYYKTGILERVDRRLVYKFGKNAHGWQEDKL
To be noted: protein: recombinant; tags: N-terminal GST; dsDNA, one strand shown. The essentials:
as §1

In the next assay the target is T12, ETV3 (Homo sapiens, UniProt P41162-2 1-143).
T12 sequence: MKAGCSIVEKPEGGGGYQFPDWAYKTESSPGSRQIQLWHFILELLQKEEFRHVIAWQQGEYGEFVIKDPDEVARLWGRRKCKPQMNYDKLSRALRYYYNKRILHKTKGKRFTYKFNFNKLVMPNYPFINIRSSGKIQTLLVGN
To be noted: protein: recombinant; tags: N-terminal GST; dsDNA, one strand shown. In short, it runs like this: as §1

For the next assay, the target named is ETV6 (Homo sapiens, UniProt P41212 1-452). To be noted: protein: recombinant; tags: N-terminal GST; dsDNA, one strand shown. The essentials:
as §1

ETV1, sequence (P50549 whole entry): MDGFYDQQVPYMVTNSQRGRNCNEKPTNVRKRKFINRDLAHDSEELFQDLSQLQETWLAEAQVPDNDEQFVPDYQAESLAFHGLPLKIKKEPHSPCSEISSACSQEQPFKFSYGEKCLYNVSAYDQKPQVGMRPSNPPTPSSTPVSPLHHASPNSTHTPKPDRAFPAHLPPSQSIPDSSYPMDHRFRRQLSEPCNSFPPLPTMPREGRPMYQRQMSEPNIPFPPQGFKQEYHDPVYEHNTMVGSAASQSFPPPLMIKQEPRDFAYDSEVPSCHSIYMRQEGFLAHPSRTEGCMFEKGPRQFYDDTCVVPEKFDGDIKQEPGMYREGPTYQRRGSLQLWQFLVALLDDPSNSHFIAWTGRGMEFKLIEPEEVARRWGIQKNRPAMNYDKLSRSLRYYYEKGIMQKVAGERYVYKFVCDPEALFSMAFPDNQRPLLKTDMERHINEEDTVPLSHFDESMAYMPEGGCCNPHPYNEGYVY
CRX, sequence (O43186 whole entry): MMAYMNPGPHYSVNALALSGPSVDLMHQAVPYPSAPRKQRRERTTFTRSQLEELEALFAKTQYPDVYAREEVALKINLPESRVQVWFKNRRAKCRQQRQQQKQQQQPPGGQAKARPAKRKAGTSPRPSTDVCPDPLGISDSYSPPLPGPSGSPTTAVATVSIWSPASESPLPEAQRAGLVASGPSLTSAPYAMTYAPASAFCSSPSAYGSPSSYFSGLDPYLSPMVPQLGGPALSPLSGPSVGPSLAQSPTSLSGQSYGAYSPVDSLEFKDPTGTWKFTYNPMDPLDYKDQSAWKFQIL
ETV5, sequence (P41161 whole entry): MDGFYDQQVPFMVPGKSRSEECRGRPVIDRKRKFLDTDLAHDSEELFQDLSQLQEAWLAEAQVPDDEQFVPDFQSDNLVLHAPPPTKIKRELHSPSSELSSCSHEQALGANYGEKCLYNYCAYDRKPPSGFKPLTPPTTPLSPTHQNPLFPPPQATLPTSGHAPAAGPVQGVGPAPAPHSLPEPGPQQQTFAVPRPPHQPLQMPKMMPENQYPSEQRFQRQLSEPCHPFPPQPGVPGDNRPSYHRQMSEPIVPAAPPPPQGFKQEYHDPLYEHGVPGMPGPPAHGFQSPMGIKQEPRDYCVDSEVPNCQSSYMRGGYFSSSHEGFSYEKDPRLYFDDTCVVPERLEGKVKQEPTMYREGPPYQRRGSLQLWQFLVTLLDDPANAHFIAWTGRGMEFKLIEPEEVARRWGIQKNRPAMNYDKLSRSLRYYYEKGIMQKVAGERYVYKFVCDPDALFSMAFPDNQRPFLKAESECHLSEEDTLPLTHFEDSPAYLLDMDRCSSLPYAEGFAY
ETV6, sequence (P41212 whole entry): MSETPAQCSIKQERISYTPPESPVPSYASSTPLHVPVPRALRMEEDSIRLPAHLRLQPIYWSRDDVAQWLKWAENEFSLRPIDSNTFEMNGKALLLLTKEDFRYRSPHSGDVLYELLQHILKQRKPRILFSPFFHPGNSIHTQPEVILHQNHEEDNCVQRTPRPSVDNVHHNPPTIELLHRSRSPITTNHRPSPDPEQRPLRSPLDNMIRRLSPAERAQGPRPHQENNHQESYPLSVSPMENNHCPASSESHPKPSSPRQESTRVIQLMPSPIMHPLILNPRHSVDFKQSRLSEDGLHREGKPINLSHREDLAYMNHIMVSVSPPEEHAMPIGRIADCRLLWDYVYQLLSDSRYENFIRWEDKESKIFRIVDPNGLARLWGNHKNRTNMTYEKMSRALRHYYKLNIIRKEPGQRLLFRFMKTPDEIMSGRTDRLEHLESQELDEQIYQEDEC

Regarding TCGCCT, the binding signal in the assay with FEV was 1.28 fold enrichment (6-mer frequency, TF over GST control); in the assay with ETV5, 1.3 fold enrichment (6-mer frequency, TF over GST control); in the assay with HSF1 it was 1.3 fold enrichment (6-mer frequency, TF over GST control); with SPIC, 1.22 fold enrichment (6-mer frequency, TF over GST control); in the assay with ELF4 it was 1.27 fold enrichment (6-mer frequency, TF over GST control); in the assay with ELK4 it was 1.5 fold enrichment (6-mer frequency, TF over GST control). The binding signal was 1.3 fold enrichment (6-mer frequency, TF over GST control) with ETV2; 1.31 fold enrichment (6-mer frequency, TF over GST control) with ELF3; 1.32 fold enrichment (6-mer frequency, TF over GST control) in the assay with CRX; 1.41 fold enrichment (6-mer frequency, TF over GST control) with ETV1; 1.27 fold enrichment (6-mer frequency, TF over GST control) with ERF; 1.23 fold enrichment (6-mer frequency, TF over GST control) with ETV3L. For the same sequence, the binding signal with ETS2 is 1.24 fold enrichment (6-mer frequency, TF over GST control); with SPDEF, 1.13 fold enrichment (6-mer frequency, TF over GST control); with ETV7, 1.15 fold enrichment (6-mer frequency, TF over GST control); in the assay with ELF5 it was 1.33 fold enrichment (6-mer frequency, TF over GST control); with ETV3 it was 1.22 fold enrichment (6-mer frequency, TF over GST control); with ETV6 it was 1.32 fold enrichment (6-mer frequency, TF over GST control).

The record behind these values is article PMC7862700, “An all-to-all approach to the identification of sequence-specific readers for epigenetic DNA modifications on cytosine”.
